Assay in all cases: MAPPIT interaction score (arbitrary units); higher = stronger binary interaction signal, active = hit call of the paper
The target in assay [1] is gukh. Particulars: MAPPIT configuration: N-C; pair source set: Lit-BM-16.
The target in assay [2] is mRpL39. Particulars: MAPPIT configuration: N-N; pair source set: DPIM.
The target of assay [3] is gsb-n. Particulars: MAPPIT configuration: N-N; pair source set: Finley_Y2H.
For assay [4], the target named is isoQC. Particulars: MAPPIT configuration: N-N; pair source set: DPIM.
The target of assay [5] is ix. Particulars: pair source set: Lit-BM-16.
In assay [6] the target is grp. To be noted: MAPPIT configuration: N-N; pair source set: DPIM.
For assay [7], the target named is ihog. To be noted: pair source set: Lit-BM-16.
Assay [8] has as its target jvl. Particulars: pair source set: RRS.
In assay [9] the target is glob1. To be noted: MAPPIT configuration: N-N; pair source set: RRS.
Assay [10] addresses htl. To be noted: MAPPIT configuration: N-N; pair source set: RRS.
For assay [11], the target named is hid. Particulars: pair source set: RRS.
Assay [12] deals with gus. To be noted: MAPPIT configuration: N-N; pair source set: Finley_Y2H.

A number with no mark means an inactive call.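 Rule for the calls: active = MAPPIT score above the 99th percentile of random reference set scores in the same batch; inactive = at or below it.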
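Note: HEK293T cells with Epo stimulation, STAT-responsive firefly luciferase reporter, fold induction versus unstimulated cells divided by the larger fold induction of two negative controls lacking either bait or prey.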

B1: dlg1 (protein)
chain: MPVKKQEAHRALELLEDYHARLSEPQDRALRIAIERVIRIFKSRLFQALLDIQEFYELTLLDDSKSIQQKTAETLQIATKWEKDGQAVKIADFIKSSNLNRNCAYEFNNDASSNQTNQSALNQNPIANNVSAQAQAEALSRTFKSELEEILNQRMRIESDTENAKEPTVEQQQKQQQAQQRSSRSPQQQNPQQQQGSKSRSGSQTVNGDDSWLYEDIQLERGNSGLGFSIAGGTDNPHIGTDTSIYITKLISGGAAAADGRLSINDIIVSVNDVSVVDVPHASAVDALKKAGNVVKLHVKRKRGTATTPAAGSAAGDARDSAASGPKVIEIDLVKGGKGLGFSIAGGIGNQHIPGDNGIYVTKLMDGGAAQVDGRLSIGDKLIAVRTNGSEKNLENVTHELAVATLKSITDKVTLIIGKTQHLTTSASGGGGGGLSSGQQLSQSQSQLATSQSQSQVHQQQHATPMVNSQSTEPGSRYASTNVLAAVPPGTPRAVSTEDITREPRTITIQKGPQGLGFNIVGGEDGQGIYVSFILAGGPADLGSELKRGDQLLSVNNVNLTHATHEEAAQALKTSGGVVTLLAQYRPEEYNRFEARIQELKQQAALGAGGSGTLLRTTQKRSLYVRALFDYDPNRDDGLPSRGLPFKHGDILHVTNASDDEWWQARRVLGDNEDEQIGIVPSKRRWERKMRARDRSVKFQGHAAANNNLDKQSTLDRKKKNFTFSRKFPFMKSRDEKNEDGSDQEPFMLCYTQDDANAEGASEENVLSYEAVQRLSINYTRPVIILGPLKDRINDDLISEYPDKFGSCVPHTTRPKREYEVDGRDYHFVSSREQMERDIQNHLFIEAGQYNDNLYGTSVASVREVAEKGKHCILDVSGNAIKRLQVAQLYPVAVFIKPKSVDSVMEMNRRMTEEQAKKTYERAIKMEQEFGEYFTGVVQGDTIEEIYSKVKSMIWSQSGPTIWVPSKESL
For the molecule B1, the results for the MAPPIT interaction score in assay [1] and in [2] were 1.68 and 0.743, respectively.

B2: slp2 (protein)
chain: MVKIEEGLPSSEISAHSLHFQHHHHPLPPTTHHSALQSPHPVGLNLTNLMKMARTPHLKSSFSINSILPETVEHHDEDEEEDVEKKSPAKFPPNHNNNNLNTTNWGSPEDHEAESDPESDLDVTSMSPAPVANPNESDPDEVDEEFVEEDIECDGETTDGDAENKSNDGKPVKDKKGNEKPPYSYNALIMMAIRQSSEKRLTLNGIYEYIMTNHPYYRDNKQGWQNSIRHNLSLNKCFVKVPRHYDDPGKGNYWMLDPSAEDVFIGGSTGKLRRRTTAASRSRLAAFKRSLIGPMFPGLAAYPQFGQFLTYPPTAPSLLASMYQRYNPFAPKGGPGHPGLPPGLPGLPGPPGPQGPPGPPPPPFVAPPTSSELYQRLQYQQLLHQHAAAAALAAHQRQLSVAAASAASQPPPTHHHPHLAVGQAPLSPGGDSPGPSPQPLHKPVTVVSRNS
With B2, the MAPPIT interaction score in [3] is -0.371.

B3: fd59A (protein)
chain: MHTSTDPMHTLHDSVSLSPPLIKSSRGGSSIGNGIGCSASSRTAAADAMSMGCDDSDIEPSSMGGSGAAGGNGDGSGSSGGPLVKPPYSYIALITMAILQSPHKKLTLSGICDFIMSRFPYYKDKFPAWQNSIRHNLSLNDCFIKVPREPGNPGKGNFWTLDPLAEDMFDNGSFLRRRKRYKRAPTMQRFSFPAVFGTLSPFWIRKPVPLVPVHFNVPNFNGSREFDVVHNPADVFDSALRADKKFNFFANAEASFYQGSQSGDKFDRLPFMNRGRGADVLDALPHSSGSGGGVGGGSESSRGSKYKSPYAFDVATVASAAGIPGHRDYAERLSAGGGYMDLNVYNDDADTEADAEAEGDDDSCEDKIDVESGNEQEDSHISDSVDSACTNRLDAPPEALIFEASAEASDSSPRRRFDSEPLVLRTSKQSSAKDFRIETLIGHHLHRGGSQEETSD
Regarding B3, the MAPPIT interaction score in [4] was 0.602.

B4: MED8 (protein)
chain: MQRDEKLFELTLDTVLQRLNDLKLAVLSMIQKLELEYETINWPTFLDNFAIISSHLTGLTKILAKEQCPPLRNRTVLPLLVSMDRDDTLINITEGRVPVFSHDIVPDYLRTRPDPITEQKMLQNEQKAANLTNDAAMKQVTQYNKVVSHVLDMVSKAREEWEIESSSRTGIQQTSSMADTQLLVAAVGMGKGLKLTNYGPGPGMMVPPSIRAPSPMGGPAMSPGNVQQQLGKAPSAVKTNIKSANQVHPFSR
B4: the MAPPIT interaction score in assay [5] (MAPPIT configuration: N-C) was 3.01; in [5] (MAPPIT configuration: N-N), 2.19.

B5: CG6724 (protein)
chain: MDVDNGEGQVQVHLKTKQEHYAVPDVPYAIDGTVTTVELNTFVNALLRQKDGSSDTDFDFLVFDEYLRGRLCDHLREKAISFEDAIEIEYVERFPAPEPQDCLLHDDWVSAVKARGKWILSGCYDNTLNLWTNKGKHILTISGHTAPIKAVDWISLDEETGRFVSTSQDQTAMLWQWNVGSNSVECVSVCKGHERGVDSVSVSPDGLRFATGSWDTMLKVWSAELDDAVEGSSKRMKESGVRTPKITLQGHRESVSAVQWMDATTLLTGSWDHTLKVWDLSLEGIKTEISTNKSIFDASYSKLNRLILTASADKNLRLYDPRTNQGSVVRNTYLGHNAWVQTVMWSTTEEFLFVSGAYDNQNKLWDCRSPKAPLYDLLGHGEKVLDIDWSNPKYIVSGGVDNTVRVFKSRKALAEEAETK
Take B5: in [6], the MAPPIT interaction score was 0.11.

B6: ihog (protein)
chain: MTLLTSSLLLFSLLTSRLEAIPVLEKSPAHPAHSAHPAHPAHPAHPAHPSPGVRILRAPESLVAPLGDEVVLECETSLQPERFEWSHRSSRSPGAGFKYLKTGTAKANVSQEAAISRLRVLVRPDTLGEYRCVGWFGPLVVTSTIARLELASTSLVDAQESESPLQWRVSAGNSVLWSCGQQVQSNPSASWSYYRNGVEIKPEFIGTNGNLFLSNVSSESSGSYSCQATNPASGERIQLPGSLQLQVTPEQRSESKSPHLLRGQPSSQEITIREGSSLLLLCPGVGSPPPTVVWSSPDVVGAVKNKRSKVFGHALEISNTRVNDAGTYICFQDNGVRPALEHYIKVHVEQPPQIVRPPWADLTNEGDRLKLECKATGVPTPEIYWLLNGHSSIDDSEAELSNNFLILHSVLKRHAGYVQCFARNRLGEHSAGTLLQVNPKQIQEPRESGGTHRPKPNQGSRQKQMYPPTPPNVTRLSDESVMLRWMVPRNDGLPIVIFKVQYRMVGKRKNWQTTNDNIPYGKPKWNSELGKSFTASVTDLKPQHTYRFRILAVYSNNDNKESNTSAKFYLQPGAALDPMPVPELLEIEEYSETAVVLHWSLASDADEHLITGYYAYYRPSSSAGEYFKATIEGAHARSFKIAPLETATMYEFKLQSFSAASASEFSALKQGRTQRPKTSTTEEPTLQMGDRDTTTPSHNETFNMSPMLTGTIGGGAVLILLLISTCFCVCRRRNSRSRGNNPNKPRMAELRDDFVPLGNCSPTKQRQRTRHIHITLNPLAQQQQQALEEKNDTDQDAPYYQRPSSYDYDPTLRRMSSSSLRRSQRTLERAGGSNGSNNGNNNNLNQSAEAGSIENPGKPGRVLMKRPRLSSRSENLSSGSLNSVGV
As to B6, the MAPPIT interaction score was -0.576 in assay [7] (MAPPIT configuration: N-C) and -0.268 in assay [7] (MAPPIT configuration: N-N).

B7: TH1 (protein)
chain: MEVEYDDSGWQGRAKGQTNPEETLEDNPQKTIQECLEKFLTPDYIMEPGIFTQLKRYFQSGGSPEEVISMLSENYKAVAQMANLLAEWLILAGVKVTEVQAMVENHLKEMILKSFDPKKADTIFTEEGETPDWLTEMIDHYTWRSLIYRLAEEYPDCLMLNFTIKLISDAGFQSEITSISTAAQQIEVFSRVLKTSIVKFLNNPDDVHGAIQECARMVCHGQHTYVYSQVLIQVLSQEQKGGFNMKRLSQEIIKYALQNNQNVTPITMALNGSAVYPQACQALTSMLTRNTLNPADITVLFRNYSGSDPPPIDLIRNPQFLELLVDALFRSGVKINPEHKPKYMFLLAYASAVIDQPAKKRPMTERMLNKEELKSTIQAIEKAHTICNVDQGSTELIAELQTLYNCIKYPVVGVGVIRWIENVVMEPSYFKLSTDSCPTHLAVLDEVAAVHPTLQQQILFLLIRLFESKQDELEILVQLEMKKMILDRMVNLLTRGCVVPVLRYIKQCCAIEDTDISLIRYFVTEVLETITHPYSPEFVQLFLPMVENEEITGTMRGEGDNDPVSEFIVHCKAHYTTV
As for B7, the values for the MAPPIT interaction score in [8] (MAPPIT configuration: N-C) and in assay [8] (MAPPIT configuration: N-N) were 0.00492 and -0.0162, respectively.

B8: eIF2gamma (protein)
chain: MATAEAQIGVNRNLQKQDLSNLDVSKLTPLSPEVISRQATINIGTIGHVAHGKSTVVKAISGVQTVRFKNELERNITIKLGYANAKIYKCDNPKCPRPASFVSDASSKDDSLPCTRLNCSGNFRLVRHVSFVDCPGHDILMATMLNGAAVMDAALLLIAGNESCPQPQTSEHLAAIEIMKLKQILILQNKIDLIKESQAKEQYEEITKFVQGTVAEGAPIIPISAQLKYNIDVLCEYIVNKIPVPPRDFNAPPRLIVIRSFDVNKPGCEVADLKGGVAGGSILSGVLKVGQEIEVRPGVVTKDSDGNITCRPIFSRIVSLFAEQNELQYAVPGGLIGVGTKIDPTLCRADRLVGQVLGAVGQLPDIYQELEISYYLLRRLLGVRTDGDKKGARVEKLQKNEILLVNIGSLSTGGRISATKGDLAKIVLTTPVCTEKGEKIALSRRVENHWRLIGWGQIFGGKTITPVLDSQVAKK
As for B8, the MAPPIT interaction score in [9] was 0.425.

B9: Uba5 (protein)
chain: MSHAIDELQAIIADLKTELETEPKSSGGVASNSRLARDRIDRMSAEVVDSNPYSRLMALQRMNIVKDYERIRYKAVAIVGVGGVGSVTADMLTRCGIGKLILFDYDKVELANMNRLFFTPDQAGLSKVAAAAATLSFINPDVEIETHNYNITTVENFDRFLDTISQGGRIAGQPVDLVLSCVDNFEARMAINAACNERNLNWFESGVSENAVSGHIQFIRPGDTACFACAPPLVVAENIDEKTLKREGVCAASLPTTMGITAGFLVQNALKYLLNFGEVSDYLGYNALSDFFPKMTLKPNPQCDDRNCLVRQKEFQARPKPVLIEEKAVSEEPLHATNEWGIELVAEDAPESNTTPAETPVMGEGLRLAYEAPEKSSETSEETVSAATADETSLEDLMAQMKSM
As for B9, the MAPPIT interaction score in assay [10] was 0.0658.

B10: sesB (protein)
chain: MGNISASITSQSKMGKDFDAVGFVKDFAAGGISAAVSKTAVAPIERVKLLLQVQHISKQISPDKQYKGMVDCFIRIPKEQGFSSFWRGNLANVIRYFPTQALNFAFKDKYKQVFLGGVDKNTQFWRYFAGNLASGGAAGATSLCFVYPLDFARTRLAADTGKGGQREFTGLGNCLTKIFKSDGIVGLYRGFGVSVQGIIIYRAAYFGFYDTARGMLPDPKNTPIYISWAIAQVVTTVAGIVSYPFDTVRRRMMMQSGRKATEVIYKNTLHCWATIAKQEGTGAFFKGAFSNILRGTGGAFVLVLYDEIKKVL
With B10, the MAPPIT interaction score in [11] (MAPPIT configuration: N-C) is 0.0222; in assay [11] (MAPPIT configuration: N-N) it was -0.106.

B11: Sirt2 (protein)
chain: MDKVRRFFANTLHLGGSSDAKEEVKVEKVIPDLSFDGFAEHWRVHGFRKIVTMVGAGISTSAGIPDFRSPGSGLYSNLKKYELPHPTAIFDLDYFEKNPAPFFALAKELYPGSFIPTPAHYFIRLLNDKGLLQRHYTQNIDTLDRLTGLPEDKIIEAHGSFHTNHCIKCRKEYDMDWMKAEIFADRLPKCQKCQGVVKPDIVFFGENLPKRFYSSPEEDFQDCDLLIIMGTSLEVQPFASLVWRPGPRCIRLLINRDAVGQASCVLFMDPNTRSLLFDKPNNTRDVAFLGDCDAGVMALAKALGWDQELQQLITSERKKLSGSQNSEELQQGKEKPQSDPDKMTSGDRDKKDASL
As to B11, the MAPPIT interaction score in assay [12] is -0.0617.

(Values after the supplement of paper PMC10105736.)
